Experimental findings from PubChem BioAssay (NCATS) are described below.

Experiment [1] is described as follows: NFAT Signaling Pathway (AID 444; active means well fitted curve in either direction with a large enough effect, not every such curve was filed as active;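 further: carbachol stimulus at about its EC50 of 1 µM final; on the % scale 0 is the no-effect control and ±100 the full control effect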). The note with it: Jurkat NFAT-bla M1, carbachol, beta-lactamase ratio, 5 h; at 17.2 µM (top of the series) unless noted. Put shortly:
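Jurkat cells with NFAT-driven β-lactamase reporter and co-expressed M1 receptor, stimulated with carbachol (final 1 uM, ~EC50), compound titration, 5 h at 37 °C. CCF4 loaded 1 h at RT; 460/530 nm ratio gave %activity and AC50.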

Experiment [2] is described as follows: Stat Signaling Pathway (AID 446; active means well fitted curve in either direction with a large enough effect, not every such curve was filed as active;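 further: ME-180 cervical cancer cells given 40 pM IL-6 alongside compound; SIE-controlled beta-lactamase reporter measured as 460/530 nm FRET emission ratio; on the % scale 0 is the no-effect control and ±100 the full control effect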). Conditions: ME-180 (cervical carcinoma) SIE beta-lactamase reporter, IL-6 stimulated, 5 h; at 17.2 µM (top of the series) unless noted. Put shortly: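 Compound effects on IL-6-induced STAT reporter activity were measured in ME-180 cells. After overnight culture, cells were co-treated with 40 pM IL-6 for 5 hrs before beta-lactamase substrate loading at room temperature.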

The target of experiment [3] is Glucocorticoid receptor (Homo sapiens) (UniProt P04150). Put plainly: GR-GFP Redistribution (AID 450;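 active means compounds whose dose series gives a full or clear partial fitted curve of increased nuclear translocation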; further: potency means the concentration at half of the fitted maximal effect).
Sequence of Glucocorticoid receptor (Homo sapiens) (P04150 whole entry, looked up): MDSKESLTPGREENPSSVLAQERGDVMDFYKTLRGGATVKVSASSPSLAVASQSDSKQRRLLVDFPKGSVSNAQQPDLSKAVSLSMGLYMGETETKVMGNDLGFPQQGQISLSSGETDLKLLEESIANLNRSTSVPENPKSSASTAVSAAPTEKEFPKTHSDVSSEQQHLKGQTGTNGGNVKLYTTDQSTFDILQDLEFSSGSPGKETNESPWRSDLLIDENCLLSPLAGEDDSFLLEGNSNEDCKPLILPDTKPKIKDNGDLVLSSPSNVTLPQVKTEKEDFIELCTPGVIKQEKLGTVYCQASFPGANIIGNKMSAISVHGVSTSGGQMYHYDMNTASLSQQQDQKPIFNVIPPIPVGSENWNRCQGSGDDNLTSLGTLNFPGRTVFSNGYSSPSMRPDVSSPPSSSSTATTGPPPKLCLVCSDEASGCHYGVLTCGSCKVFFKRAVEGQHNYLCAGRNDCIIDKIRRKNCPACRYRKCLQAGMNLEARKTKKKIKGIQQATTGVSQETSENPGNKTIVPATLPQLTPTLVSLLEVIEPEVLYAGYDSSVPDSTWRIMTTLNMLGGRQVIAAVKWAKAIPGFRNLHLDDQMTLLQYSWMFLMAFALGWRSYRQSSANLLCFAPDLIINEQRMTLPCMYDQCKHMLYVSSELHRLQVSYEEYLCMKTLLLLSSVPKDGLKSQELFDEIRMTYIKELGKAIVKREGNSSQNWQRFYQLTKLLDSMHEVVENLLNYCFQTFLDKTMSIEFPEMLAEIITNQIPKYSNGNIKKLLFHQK
Experiment [4] is described as follows: Cell Viability - BJ (AID 421; calls by dose curve;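 further: potency means the concentration at half of the fitted maximal effect; cells exposed to compound for 40 hours at 37 °C before readout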). Conditions: BJ fibroblast viability, qHTS. Put shortly:
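Luminescent ATP signal (CellTiter-Glo, 20 min at room temperature) served as the read-out of viable BJ cells after 40 hours of compound treatment. Responses were scaled between DMSO and 100 uM tamoxifen, and AC50 values were obtained by Hill modeling.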
Background: In qHTS, concentration-response curves come from the screen itself.

A short description of experiment [5]: Cell Viability - MRC5 (AID 434; calls by dose curve;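 further: potency means the concentration at half of the fitted maximal effect; cells exposed to compound for 40 hours at 37 °C; potency reflects cytotoxicity seen as loss of intracellular ATP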). Conditions: MRC5 lung fibroblast viability, qHTS. Put shortly: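 ATP luminescence read-out (CellTiter-Glo, 20 min RT) after 40 hr, 37 °C compound exposure of 1500 MRC5 cells/well. Data normalized to DMSO (basal) and 100 uM tamoxifen (100% inhibition); AC50 from standard Hill equation.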
The nature of experiment [6]: Cell Viability - SK-N-SH (AID 435; calls by dose curve;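 further: potency means the concentration at half of the fitted maximal effect; compound exposure lasted 40 h at 37 °C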). The note with it: SK-N-SH neuroblastoma cell viability qHTS. The gist of the method: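 Cells seeded at 1500 per well and incubated 5 hr at 37 °C. Compound added, then 40 hr at 37 °C. CellTiter-Glo added, 20 min at room temperature, luminescence read.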
For experiment [7], the target named is Mitogen-activated protein kinase 10 (Mus musculus) (UniProt Q61831). Put plainly: JNK3 AlphaScreen Assay (AID 530; active means well fitted curve in either direction with a large enough effect, not every such curve was filed as active;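 further: kinase came from lysate of stimulated human HepG2 cells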; further: potency means the concentration at half of the fitted maximal effect;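 on activity change, negative = inhibition: signal reports phosphorylation of biotinylated GST-cJun 1-79 at Ser73 with 10 µM ATP; on the % scale 0 is the no-effect control and ±100 the full control effect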). Put shortly: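 Activity was read by AlphaScreen after JNK3-containing HepG2 lysate (cytokine pre-activated) phosphorylated biotinylated GST-cJun with 10 uM ATP at room temperature. Phospho-Ser73 cJun antibody with Protein-A acceptor beads provided detection.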
Background: In Alpha technology, singlet oxygen from a donor bead excites a nearby acceptor bead.

A short description of experiment [8]: Cell Viability - N2a (AID 540).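 Further: cells exposed to compound for 40 h at 37 °C; nearly all actives have a fitted effect of over 45% in size.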 Further: potency means the concentration at half of the fitted maximal effect.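 On activity change, negative = cytotoxicity: plate controls were DMSO alone for no effect and tamoxifen control for full effect.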 Conditions: N2a mouse neuroblastoma cell viability; activity change, negative = cytotoxicity: at 92.2 µM (top of the series). Put shortly:
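Cytotoxicity was scored as loss of cellular ATP in N2a cells, a mouse neuroblastoma line. Compounds are applied in a qHTS concentration series for 40 hr at 37 °C.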

Experiment [9] is described as follows: Cell Viability - NIH 3T3 (AID 541). Further: nearly all actives have a fitted effect of over 25% in size. Further: potency means the concentration at half of the fitted maximal effect.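 On activity change, negative = cytotoxicity: plate controls were DMSO alone for no effect and tamoxifen positive control for full effect.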 Conditions: NIH 3T3 cell viability, qHTS; activity change, negative = cytotoxicity: at 92.2 µM (top of the series). Put shortly:
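Cells seeded at 1000/well, rested 5 hr at 37 °C, then dosed and incubated 40 hr at 37 °C. CellTiter-Glo added, 20 min room temperature, luminescence read. AC50 by Hill fit.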

The nature of experiment [10]: Cell Viability - Renal Proximal Tubule (AID 545). Further: nearly all actives have a fitted effect of over 40% in size. Further: potency means the concentration at half of the fitted maximal effect. Conditions: renal proximal tubule cells viability, primary cells of rat origin; activity change, negative = cytotoxicity: at 91.7 µM (top of the series). The gist of the method: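 Cytotoxicity is scored as a concentration-dependent drop in cellular ATP in primary rat renal proximal tubule cells exposed for 40 hr. AC50 derives from Hill modelling.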

Experiment [11] is described as follows: Cellular Toxicity (caspase-3) HepG2 (AID 654). Further: potency means the concentration at half of the fitted maximal effect.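 On caspase-3 activation: cells exposed to compound for 16 hours before reading; 0% = DMSO alone and 100% = caspase signal from 100 µM tamoxifen.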 Put shortly: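 Caspase 3/7 activation in HepG2 is measured as rising luminescence after a 16 hr treatment at 37 °C. Values are scaled between DMSO basal and 100 uM tamoxifen, and AC50 is fitted with the Hill equation.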
A short description of experiment [12]: Cellular Toxicity (caspase-3) Jurkat (AID 655).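 Further: cells exposed to compound for 16 h at 37 °C before reading.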 Further: potency means the concentration at half of the fitted maximal effect. The note with it: Jurkat caspase-3 activation, luminescence; caspase-3 activation: at 92.2 µM (top of the series), DMSO = 0%, tamoxifen = 100%. Put shortly: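 Caspase 3/7 activation is scored as increased luminescence in Jurkat cells cultured with compound for 16 hours in complete medium. AC50 values come from Hill fits of qHTS concentration-response data normalized to DMSO and 100 uM tamoxifen controls.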

Experiment [13] can be described thus: Cellular Toxicity (caspase-3) HUV-EC-C (AID 656). Put shortly: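 Read-out: luminescence proportional to caspase 3/7 activity, measured 20 min after adding Caspase-Glo 3/7 reagent. Cells (HUV-EC-C) had received compound for 16 hr at 37°C. Increases relative to DMSO and 100 uM tamoxifen gave concentration-response AC50 values.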
Experiment [14] in a line: Cellular Toxicity (caspase-3) SHSY5Y (AID 657). Put shortly:
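Cells plated and incubated 5 h at 37 °C, dosed over a concentration range, incubated 16 h, then given Caspase-Glo 3/7 reagent for 1 h at room temperature before luminescence reading. Staurosporine (10 uM) defined full stimulation.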

Experiment [15] can be described thus: Cellular Toxicity (caspase-3) Mesangial (AID 660).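 Further: cells exposed to compound for 16 h before the caspase read.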 The note with it: mesangial cells, normalized: DMSO 0%, 100 µM tamoxifen 100%; at 91.7 µM (top of the series). The gist of the method: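 Seed cells derived from normal human renal glomeruli, incubate 5 h, add compounds across concentrations and incubate 16 h at 37 °C. Caspase 3/7 activation is then quantified by luciferase light, with AC50 derived by Hill modeling.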

Experiment [16] can be described thus: Cellular Toxicity (caspase-3) H-4-II-E (AID 663).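 Further: cells exposed to compound for 16 hr before readout.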 The note with it: H-4-II-E rat hepatoma; Potency: caspase-3 activation; caspase-3 activation: at 92.2 µM (top of the series), scaled: DMSO 0%, 100 µM tamoxifen 100%. The gist of the method: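 H-4-II-E rat hepatoma, 1500 cells/well, 5 hr settle at 37 °C; compound 16 hr, 37 °C, complete medium; Caspase-Glo 3/7, 20 min RT; luminescence. DMSO = 0%, 100 uM tamoxifen = 100%; Hill-equation AC50.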

Experiment [17] in a line: Cellular Toxicity (caspase-3) N2a (AID 665).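 Further: compound exposure lasted 16 h at 37 °C before readout.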 The note with it: Potency: caspase-3 activation. Put shortly:
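Caspase-3/7 activation, measured as increased luminescence from aminoluciferin release, is quantified in mouse N2a cells exposed to compounds for 16 h. Values are normalized to DMSO and 10 uM staurosporine, with AC50 derived by Hill modelling.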

Experiment [18] in a line: Cellular Toxicity (caspase-3) Renal Proximal Tubule (AID 667).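 Further: cells exposed to compound for 16 hours at 37 °C before detection; 0% = DMSO basal and 100% = 10 µM staurosporine.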 The gist of the method: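 In qHTS format, rat primary proximal tubule cells seeded at 1000 per well are exposed to compounds for 16 hours at 37 °C. An increase in Caspase-Glo 3/7 luminescence indicates caspase activation.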
Experiment [19] is described as follows: Cell Viability - LYMP2-003 (AID 965).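 Further: cells exposed to compounds for 24 h before reading; nearly all actives have a fitted effect of over 50% in size.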 Further: potency means the concentration at half of the fitted maximal effect.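 On activity change, negative = cytotoxicity: 0% = DMSO only and full effect = 92 µM tetraoctylammonium bromide.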 The gist of the method: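 Acute cytotoxicity is scored as a concentration-dependent drop in intracellular ATP, measured by luciferase luminescence in human lymphoblastoid cells treated for 24 hours at 37 C. AC50 values derive from Hill-equation modelling.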
For experiment [20], the target named is Peroxisome proliferator-activated receptor alpha (Homo sapiens) (UniProt Q07869). Put plainly: qHTS assay for small molecule agonists of the peroxisome proliferator-activated receptor alpha (PPARalpha) signaling pathway (AID 651778). Further: % of control where 0% means no effect. Conditions: PathHunter PPARalpha complementation, chemiluminescence, 6 h; max response: active compounds read high. Put shortly: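 Enzyme-fragment complementation assay in which ligand-bound PPARalpha translocates and forms an active enzyme that generates chemiluminescence. Cells were plated overnight, exposed to compound for 6 hr at 37 C, and then given detection reagent for 60 min at room temperature.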
Sequence of Peroxisome proliferator-activated receptor alpha (Homo sapiens) (Q07869 whole entry, looked up, the tested form may be a part): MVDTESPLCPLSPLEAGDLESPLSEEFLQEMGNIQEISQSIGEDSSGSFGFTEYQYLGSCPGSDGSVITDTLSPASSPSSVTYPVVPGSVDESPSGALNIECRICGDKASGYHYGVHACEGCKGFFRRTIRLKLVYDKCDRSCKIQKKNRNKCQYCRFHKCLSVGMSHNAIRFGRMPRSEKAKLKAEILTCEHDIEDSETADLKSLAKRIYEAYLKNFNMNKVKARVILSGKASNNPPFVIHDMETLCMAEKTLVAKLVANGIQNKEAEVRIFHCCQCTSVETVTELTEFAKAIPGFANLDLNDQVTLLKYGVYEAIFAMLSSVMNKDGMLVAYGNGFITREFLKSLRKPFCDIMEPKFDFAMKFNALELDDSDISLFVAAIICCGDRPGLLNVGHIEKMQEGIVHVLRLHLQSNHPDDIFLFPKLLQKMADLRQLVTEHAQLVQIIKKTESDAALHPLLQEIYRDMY

“And” between values parts separate entries of the source, which are not always exact repeats. Equal entries are not always repeated. A number with no mark means an inactive call. Records with an inconclusive call do not appear. The source made the active and inactive calls. Unless noted, the call rests on the fitted dose curve; in most records, active means well fitted curve in the direction sought with a large enough effect; inconclusive means small, poorly fitted or top-dose-only effect, or another doubt; inactive means no such curve, though single readings can be large; an effect the other way counts as inactive or inconclusive.

`CN1CCc2c(C#N)c(N3CCCCC3)nc(NCc3ccccc3)c2C1`: the activity change, negative = inhibition in experiment [1] was -7.69%. For the same molecule, the activity, negative = inhibition in [2] was -16.2%. Also, in experiment [3], the Potency is > 20.6 µM.
With `O=Cc1ccc(Cl)c(Cl)c1`, the Potency in [4], in [5] and in experiment [6] was > 92 µM throughout. Besides, the Potency result in experiment [7], in experiment [8], in [9], in experiment [10], in experiment [11] and in experiment [12] was “inactive” each time. Besides, the Potency entry in experiment [13], in experiment [14], in [17] and in [19] was “inactive” throughout. The caspase-3 activation in experiment [15] was -1.53%; in experiment [16], 0.309%. Moreover, the molecule was called inactive in experiment [18]. Moreover, the max response in experiment [20] is 1.8%.
For `CC(=O)Nc1ccc(C(=O)CCl)cc1`, the Potency is 36.2 µM (active) in experiment [4]; 15.6 µM (active) in experiment [6]; 25.1 µM (active) in experiment [8]; 2 µM (active) in experiment [9]; 31.6 µM (active) in [10]; 6.31 µM (active) in [19]. The Potency result in experiment [7], in experiment [11], in experiment [12], in experiment [13], in experiment [14] and in experiment [17] was “inactive” each time. For the same molecule, in experiment [15], the caspase-3 activation is -4.19%. Moreover, the molecule was classed as inactive in experiment [18]. The max response in experiment [20] was -5.76% and -2.53%.
Take `Cc1ccc(Cn2ncc3c(N4CCN(c5ccc(C)cc5)CC4)ncnc32)cc1`: the activity change, negative = inhibition in [1] was -24.6%. The activity, negative = inhibition in experiment [2] is -13.5%. In addition, the Potency in [3] is > 20.6 µM.
For the molecule `C=C(C)c1ccccc1`, the Potency in experiment [4], in experiment [5] and in [6] was > 92 µM in each case. The Potency result in [8], in [9], in experiment [10], in experiment [11], in experiment [12] and in [13] was “inactive” throughout. In addition, the Potency result in [14], in experiment [17] and in experiment [19] was “inactive” throughout. The caspase-3 activation in experiment [15] is 0.545%; in [16], 1.07%. The molecule was classed as inactive in experiment [18]. Also, in experiment [20], the max response was -0.0788%.
Regarding `ClC1=C(Cl)C(Cl)(Cl)C(Cl)=C1Cl`, the Potency in experiment [4] is > 92 µM; in experiment [5], > 92 µM; in experiment [6] it was > 92 µM; in experiment [11], 10 µM (active); in experiment [12] it was 0.316 µM (active). Further, the Potency entry in experiment [7], in experiment [10], in experiment [13], in experiment [14], in experiment [17] and in [19] was “inactive” in each case. For the same molecule, in [9], the activity change, negative = cytotoxicity is -125% (active). Besides, the caspase-3 activation in [15] is 0.653%; in [16], 4.97%. In addition, the molecule was classed as inactive in [18]. In addition, the max response in experiment [20] was -0.568% and 0.283%.
As to `Nc1ccc2cc3ccccc3cc2c1`, the Potency in [4], in experiment [5] and in experiment [6] was > 92 µM throughout. Also, the Potency result in experiment [8], in [9], in experiment [10], in experiment [11], in experiment [12] and in experiment [13] was “inactive” in each case. The Potency entry in [14], in [17] and in [19] was “inactive” each time. Also, the caspase-3 activation in [15] was -0.235%; in experiment [16] it was -0.822%. Further, in [18], the call was inactive. In addition, in [20], the max response was -3.75%.
On to `Cc1ccc(S(=O)(=O)Oc2ccc(N=Nc3ccc(-c4ccc(N=Nc5c(O)ccc6cc(S(=O)(=O)O)cc(S(=O)(=O)O)c56)c(C)c4)cc3C)cc2)cc1`, for which the Potency in experiment [5] is > 92 µM; in [7], 0.2 µM (active); in [10], 31.6 µM (active). For the same molecule, the Potency entry in experiment [11], in experiment [12], in [13], in experiment [14], in [17] and in experiment [19] was “inactive” throughout. Besides, the caspase-3 activation in [15] is -0.709%; in experiment [16] it was -0.204%. Further, the outcome in [18] was inactive. Further, in experiment [20], the max response is -11.2%.
Take `Cc1ccc(-n2ncc3c(NCc4ccc5c(c4)OCO5)ncnc32)c(C)c1`: in experiment [1], the activity change, negative = inhibition was 8.44%. For the same molecule, the activity, negative = inhibition in experiment [2] was -19.8%. The Potency in [3] was > 20.6 µM.
In the same order, the values of `CN(C)C/C(Cl)=C(\Cl)c1ccccc1` are -119% (active), -22.6% and > 20.6 µM.
Regarding `Cc1cc(Nc2ccc(O)cc2)ccc1N`, the Potency in [5] was > 92 µM; in experiment [6] it was 87 µM (active); in experiment [19], 50.1 µM (active). Further, the activity change, negative = cytotoxicity in [8] was -119% (active); in experiment [9], -158% (active). The Potency entry in experiment [10], in experiment [11], in [13], in experiment [14] and in [17] was “inactive” in each case. Further, the caspase-3 activation in [15] was 23.2%; in experiment [16], 20.7%. In addition, the call in experiment [18] was inactive. For the same molecule, in experiment [20], the max response is -7.64%.
